# Laboratory results from PubChem BioAssay AID651958 (The Scripps Research Institute Molecular Screening Center, 2012).
# Several values for one entry are separate records, joined by “and”; a condition that tells them apart may be missing. Identical values can stand only once. Screen size: about 370,000 compounds; about 2,000 (0.54%) were called active. What follows is part of a selection rich in actives, with near analogues and random picks from the rest. Unmarked numbers belong to inactive results. Cut-off read from the data, not from the text of the source: active = inhibition above about 30%; inactive = the rest.
# System: Crimean-Congo hemorrhagic fever virus L polyprotein viral ovarian tumor (vOTU) protease domain
# Assay: CCHFV vOTU protease inhibitors, primary screen, biochemical, Pep-AMC substrate, fluorescence (AID 651958); note: 0% = vehicle wells with enzyme and 100% = no enzyme wells
# Details: at 11.5 µM, active compounds read high
row,SMILES,inhibition
1,CSc1ccccc1NC(=O)c1cc(C2CC2)on1,11.1%
2,Clc1ccc(C(Cn2ccnc2)OCc2ccsc2Cl)c(Cl)c1 (stereo unspecified),9.88%
3,CC(C)(C)n1nnnc1C(c1ccccc1F)N1CCN(C(=O)c2ccco2)CC1 (stereo unspecified),9.18%
4,COc1ccc(C(=O)/C=C/c2ccc(-c3ccccc3)cc2)cc1CSCC(=O)O,29.8% (active)
5,CCOC1=C2CN(S(=O)(=O)c3ccc(C)cc3)[C@H](c3cccs3)C[C@H]2[C@H]2C(=O)N(c3ccccc3)C(=O)[C@H]2C1,-5.03%
6,CCOC(=O)C1=C(C)c2ccccc2OC1C(=O)OCC (stereo unspecified),16.2%
7,COc1cc(Cl)c(C)cc1NC(=O)[C@@H]1CCCN1C(=O)c1cccs1,-1.68%
8,CCN(CC)C(=O)[C@@H]1C=C2c3cccc4[nH]c(Br)c(c34)C[C@H]2N(C)C1,33.8% (active)
9,Cc1cc(OC(C)C(=O)Nc2ccc(S(=O)(=O)Nc3onc(C)c3C)cc2)cc(C)c1Cl (stereo unspecified),35.2% (active)
10,CC(C)CCNC(=O)Cn1c(=O)oc2cc(S(=O)(=O)N3CC(C)CC(C)C3)ccc21 (stereo unspecified),7.1%
11,O=C1[C@@H](c2ccccc2)[C@@H](c2ccccc2)N1c1ccccc1,-7.47%
12,Cc1ccc(S(=O)(=O)NC2CCCCCC2)cc1C(N)=O,-2.9%
13,CCCS(=O)(=O)NC(=O)C1(C)CCCN(C(=O)c2cc(C)on2)C1 (stereo unspecified),-4.97%
14,O=C(CSc1nc2[nH]ncc2c(=O)[nH]1)Nc1ccc(F)cc1,-2.83%
15,CCOc1ccc(C(=O)Nc2ccc(S(=O)(=O)NCC3CCCO3)cc2)cc1OCC (stereo unspecified),35% (active)
16,CCN(C[C@H]1N[C@@](CC)(C(=O)OC)[C@H]2C(=O)N(Cc3ccccc3)C(=O)[C@@H]12)S(=O)(=O)c1ccccc1,6.5%
17,CN(CC(=O)Nc1ccccc1F)CC(=O)Nc1ccccc1Br,-17.7%
18,Cc1ccc(NC(=O)CN(C)Cc2ccc(F)cc2)c([N+](=O)[O-])c1,-3.76%
19,O=C(O)CCN1C(=O)CC2(CCCCC2)C1=O,2.77%
20,CCN(CC)CCCC(C)n1c2nc(=O)[nH]c(=O)c-2nc2cc(Cl)ccc21 (stereo unspecified),95.2% (active)
21,CCOC(=O)N/N=C1\CC(C)S(=O)(=O)c2ccc(Cl)cc21 (stereo unspecified),-1.67%
22,CCN(CC)CCn1c(=S)[nH]c2ncccc2c1=O,3.47%

row,SMILES,inhibition
1,COCCCN(C(=S)Nc1c(C)cc(C)cc1C)C(C)c1ccncc1 (stereo unspecified),-6.09%
2,CCc1ccc(OC(C)C(=O)Nc2ccc(S(=O)(=O)Nc3cc(C)on3)cc2)cc1 (stereo unspecified),7.95%
3,NCCN1CCN2C(=O)CN(C(=O)c3ccccc3)CC12 (stereo unspecified),12.1%
4,CCCSc1nc(NCc2ccco2)c2c3c(sc2n1)COC(C)(CC)C3 (stereo unspecified),30.9% (active)
5,CC(C)(C)NC(=O)C(c1ccco1)N(Cc1ccc2c(c1)OCO2)C(=O)Cn1nnc2ccccc21 (stereo unspecified),5.93%
6,CCCC(=O)NC(=S)Nc1ccc(CN2CCOCC2)cc1,9.86%
7,CC(C)NC(=O)C1(C)CCCCN1Cc1cccc(C(F)(F)F)c1 (stereo unspecified),0.49%
8,CN1CCN(S(=O)(=O)c2cccc(C(=O)Nc3sccc3C#N)c2)CC1,-2.97%
9,Cc1ccc(C(=O)CN2C(=O)NC3(CCc4ccccc43)C2=O)c(C)c1 (stereo unspecified),-4.9%
10,Cc1nc(N)nc(SCc2ccc([N+](=O)[O-])cc2)c1N,-13.9%
11,CCOC(=O)N1CCN(Cc2nc3cc(NC(=O)CC)ccc3n2CC)CC1,10.5%
12,Cc1ccc(NC(=O)c2nc[nH]c2C(=O)N[C@@H](CCCCNC(=O)OC(C)(C)C)C(=O)OC(C)(C)C)cc1,27.1%
13,COc1ccc(NC(=O)C[C@H]2C(=O)N(CCc3ccccc3)C[C@@H]2C)cc1,29.5% (active)
14,Cc1cc(Cl)c(S(=O)(=O)NCc2cccnc2)cc1OCC(N)=O,-2.02%
15,Cc1ccc([C@H]2C[C@H](O)[C@@H](n3cc(COC(=O)c4ccccc4)nn3)CN2C(=O)C2CCCCC2)cc1,9.18%
16,CCN(CC(=O)Nc1ccccc1C(F)(F)F)C(=O)CSCc1c(C)noc1C,-9.14%
17,Cc1cccc(C)c1NC(=O)CNC(=O)Cc1ccc(Br)cc1,-10.5%
18,COc1cc(C(=O)N2CCN(C/C=C/c3ccccc3)CC2)cc(OC)c1C,11.4%
19,CCc1ccc(C2C(C#N)=C(N)N(N(C)C)C3=C2C(=O)CCC3)s1 (stereo unspecified),1.4%
20,CCn1c(O)c(N=NC2=NC(=O)CS2)c2cc(C)ccc21,10.8%
21,Cc1ccc(-c2ccc(/C=C(\C#N)C(N)=S)o2)c([N+](=O)[O-])c1,16.7%
22,OCc1nc(CO)n(Cc2ccccc2)n1,-7.04%

row,SMILES,inhibition
1,Cc1cccc(C)c1NC(=O)CNC(=O)c1c(C)nn(-c2ccccc2)c1C,33% (active)
2,O=C(CCl)NNc1cccc(Cl)n1,2.47%
3,CC1(C)CC(=O)C(N=Nc2c(F)cccc2F)=C(O)C1,10.4%
4,CCCCCCN1C[C@@H](O)[C@H](n2cc(COC(=O)c3ccccc3)nn2)C[C@@H]1c1ccc(Cl)cc1,-5.93%
5,Cc1ccc(NS(=O)(=O)c2ccc(N/N=C/c3ccccc3OCC(=O)O)c([N+](=O)[O-])c2)c(C)c1,49.3% (active)
6,O=C1Nc2ccc([N+](=O)[O-])cc2C1=Nc1cccc(CO)c1,58.7% (active)
7,COc1ccc(CN2CCC(C)(Oc3cccc(F)c3)C2)c2ccccc12 (stereo unspecified),10%
8,Cn1c(=NC(=O)c2ccco2)sc2cccc(F)c21,5.27%
9,CC(C)(C)c1ccc(S(=O)(=O)NCC2CCN(C(=O)C(=O)c3cc4ccccc4o3)CC2)cc1,41.9% (active)
10,N#CC1=C(N)Oc2c(c(=O)oc3ccccc23)C1c1ccccc1OC(=O)c1cccs1 (stereo unspecified),2.95%
11,CCc1ccc(OCC(=O)NCC(c2ccc(Cl)cc2)N2CCCCC2)cc1 (stereo unspecified),31% (active)
12,O=C(C(=O)N1CCC(CNS(=O)(=O)Cc2ccccc2)CC1)c1cc2ccccc2o1,-0.44%
13,COc1cccc(NC(=O)Nc2nnc(N3CCCCC3C)s2)c1 (stereo unspecified),8.79%
14,CC(C)CC1(C)NC(=O)N(CC(=O)Nc2ccc3c(c2)OCCO3)C1=O (stereo unspecified),-6.35%
15,COc1ccc2c(c1)c(=Cc1ccc(N(C)C)cc1)c1cc(-c3ccccc3)[n+](C)n12,55.6% (active)
16,CCCNC(=O)c1ccc(N2CCC3(CC2)CC(c2ccc(Cl)cc2)=NO3)c([N+](=O)[O-])c1,5.33%
17,COCCn1c(SCc2nc3cc(OC)c(OC)cc3c(=O)[nH]2)nnc1-c1ccncc1,-3.09%
18,Cc1ccc(S(=O)(=O)NC(C(=O)N2CCOCCOCCOCCOCC2)c2ccccc2)cc1 (stereo unspecified),-5.21%
19,CCOC(=O)NN1C(=O)c2ccccc2NC1c1ccccc1O (stereo unspecified),-25.4%
20,CCCCCCCCNS(=O)(=O)/C=C/c1cc(C)ccc1CNC(=O)OC(C)(C)C,29.5%
21,NC(=O)COc1ccc(C23CC4CC(CC(C4)C2)C3)cc1,-6.98%
22,Cc1ccc(C)c(OCCC(=O)OCC(=O)NC(=O)NCc2ccccc2)c1,0.04%

row,SMILES,inhibition
1,O=C(Nc1cccc(S(=O)(=O)N2CCCCC2)c1)c1cncc(Br)c1,17.5%
2,C=CCn1c(N)cc(=O)nc1SCC(=O)Nc1cccc2ccccc12,-1.46%
3,CN(C)C(=O)c1ccc2c(c1)C1C3CCC(C3)C1C(c1ccccc1)N2 (stereo unspecified),5.37%
4,CN(CC1CCCO1)S(=O)(=O)c1ccc(C(=O)Nc2ccc(F)cc2)cc1 (stereo unspecified),5.87%
5,COc1cccc(NC(=O)CS(=O)(=O)c2cn(CC(=O)N3CCOCC3)c3ccccc23)c1,6.34%
6,Cc1nnc(NC(=O)Nc2ccc(Cl)c(Cl)c2)s1,43.4% (active)
7,Cc1ccc2[nH]c(=O)c(CC=C(Cl)Cl)c(C)c2c1,3.16%
8,COc1cc(CN2CCCN(C)CC2)c([N+](=O)[O-])cc1OC,-3.03%
9,O=C(CNC(c1ccccc1)c1ccccc1)Nc1ccc(F)cc1,-6.64%
10,COC(=O)CN1C(=O)C2(C(C(=O)OC)=C(N)Oc3ccccc32)C2=C1CC(C)(C)CC2=O (stereo unspecified),-11.2%
11,CCC1=NN(C(=O)Cc2ccc([N+](=O)[O-])cc2)C(O)(c2ccc(Br)cc2)C1 (stereo unspecified),-9.95%
12,COc1c(F)c(F)c(-c2csc(N)n2)c(F)c1F,-1.03%
13,CCCCCCCCN1C(=O)[C@@H](CC(=O)NCc2ccc(C)o2)C[C@@]2(C(=O)OC)C1=C[C@H](C(C)(C)C)O[C@@H]2C,17.8%
14,CCCCNC(=O)C1CCC(=O)N1CCc1ccccc1 (stereo unspecified),0.15%
15,C[C@]12C=CC(=O)C=C1CC[C@@H]1[C@@H]2C(=O)C[C@@]2(C)[C@H]1CC[C@]2(O)C(=O)CO,0.7% and 3.02%
16,COc1ccccc1N=Nc1c(O)[nH]c(=S)[nH]c1=O,38.1% (active)
17,CCOC(=O)c1cc2c(=O)[nH]c(C(Cl)(Cl)Cl)nc2o1,-3.85%
18,O=C(NCCc1ccc(Cl)cc1Cl)c1cc([N+](=O)[O-])c[nH]c1=O,30.7% (active)
19,O=S(=O)(Nc1ccc(O)c2ccccc12)c1ccc(OC(F)(F)F)cc1,72.5% (active)
20,CCCn1c(N)c(C(=O)CSc2nnc(Cc3cccs3)n2C2CC2)c(=O)[nH]c1=O,-3.09%
